Assay results reported in PubChem BioAssay (EPA / NIEHS).
Activity calls are given as the source filed them. How the source made its calls: active means hit-call score of the fitted dose curve at least 0.9, where 1 is the maximum; inactive means score below 0.9.

Test: CCTE_Shafer_MEA_acute_spike_number: CCTE's Neural Acute Assay for Total Number of Spikes, Shafer Lab (AID 2284008);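 on AC50: curve fitted for decrease in spike count so AC50 reflects inhibitors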
Protocol: CCTE_Shafer_MEA_acute assay is conducted using Axion Biosystems 48 well microelectrode array (MEA) plates and Maestro recording system. Each well of the MEA plate contains a grid of 16 microelectrodes embedded in the culture surface. Electrically active cells, such as neurons, can be cultured over the electrodes, and electrical activity in these cells can be recorded extracellularly. The spontaneous firing of neurons is captured from each electrode on a microsecond timescale providing both temporally and spatially precise data. […] The CCTE_Shafer_MEA_acute assay uses primary cultures of rat cortical neurons. As these cultures mature over time, neural networks develop functional activity and form cohesive networks in which electrical activity can be highly coordinated. Baseline 40-minute recordings are made on days post-plating 13 or 15, followed by a secondary 40-minute recording after chemical exposure.CCTE_Shafer_MEA_acute_spike_number is a component of the CCTE_Shafer_MEA_acute assay. It measures the total number of spikes (action potential firings) in a 40-minute recording in a microelectrode array (MEA) using Axion Biosystems Maestro 768 channel amplifier with the AxIS adaptive spike detector. The recordings before and after chemical treatment are used to calculate a percent change in the spike number in each well. Data from the assay component CCTE_Shafer_MEA_acute_spike_number was analyzed into 1 assay endpoint. This assay endpoint, CCTE_Shafer_MEA_acute_spike_number, was analyzed in the negative analysis fitting direction relative to DMSO as the negative control and baseline of activity. Using a type of functional reporter, gain or loss-of-signal activity can be used to understand electrical activity.
Spontaneous activity in the cortical cultures was recorded using an Axion Biosystems Maestro 768 channel amplifier and Axion Integrated Studios (AxIS) v1.8 (or later) software. The amplifier recorded from all channels simultaneously (gain = 1200 x; sampling rate = 12.5 kHz/channel): raw signals were filtered with a Butterworth band-pass filter (300-5000 Hz), which filters out slower local field potentials leaving only fast potentials, i.e., "spikes", arising from extracellular currents associated with action potentials (Pine 2006; Wheeler and Nam 2011). On-line spike detection of filtered signals was conducted with the AxIS adaptive spike detector, using a threshold of 8x the root mean squared (rms) noise on each channel. Any electrodes with rms noise levels greater than 5 uV were grounded (e.g., no data were recorded). Once grounded, an electrode was grounded for the duration of the experiment. All recordings were conducted at 37 C. Wells were deemed usable if on the day of the exposure >/= 10 electrodes were active (defined as >/= 5 spikes/min). On DIV 13 or 15, a minimum of three wells from one cortical culture preparation were treated with each compound (0.03-40 uM). Prior to recording baseline activity, each mwMEA plate was placed in the Maestro at 37 C and allowed to sit for 20 min while firing rates stabilized. Baseline activity (40 min) was recorded before the addition of each compound. An additional 40 min of spontaneous activity was recorded in the presence of each compound. Changes in network parameters relative to baseline were assessed following compound treatment.
With `CCC(C)c1ccccc1O` (configuration not stated) the AC50 was 2.06 µM (active). In the case of `OCC(CO)(CBr)CBr`, the outcome is reported as “inactive”. With `O=C1NS(=O)(=O)c2ccccc21` the AC50 was 0.00978 µM (active). With `O=C(CCCN1CCC(O)(c2ccc(Cl)cc2)CC1)c1ccc(F)cc1` the AC50 was 1.7 µM (active). For `N=C(N)c1ccc(OCCCCCOc2ccc(C(=N)N)cc2)cc1`, the outcome was “inactive”. In the case of `CCCCCCCCCCCC`, the outcome is reported as “inactive”. With `CC(=O)Nc1ccc(O)cc1` the outcome was “inactive”. In the case of `CN(C)CCOC(c1ccccc1)c1ccccc1`, the AC50 is reported as 4.98 µM (active). In the case of `Oc1c(Cl)cc(Cl)cc1Sc1cc(Cl)cc(Cl)c1O`, the outcome is reported as “inactive”. For `Oc1ccc(Cc2ccccc2O)cc1`, the AC50 was 0.00292 µM (active). For `CCCCC=O`, the outcome was “inactive”. In the case of `CCCCc1oc2ccccc2c1C(=O)c1cc(I)c(OCCN(CC)CC)c(I)c1`, the AC50 is reported as 8.91 µM (active).
